Inconclusive results are not listed. A number with no mark means an inactive call. Activity calls are given as the source filed them. The call rests on the fitted dose curve; in most records, active means well fitted cell-killing curve with a large enough effect; inconclusive means small, poorly fitted or top-dose-only effect, or effect the other way; inactive means no such curve, though single readings can be large or run the other way.
Potency means the concentration at half of the fitted maximal effect.

The test is described as follows: Quantitative High-Throughput drug screen in 47 multiple myeloma cell lines against the NCATS MIPE library collection: ARP1_JJKsccF8 cell viability assay (AID 1918928; further: nearly all actives have a fitted effect of over 40% in size). The conditions noted are these: ARP1 myeloma cells viability, CellTiter-Glo ATP, 48 h; series mostly up to 45.8 µM; viability: at the top concentration. Summed up: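 Myeloma cells, 500 per well, were exposed to MIPE 4.0 drugs by pin transfer for 48 h at 37 °C, 5% CO2. Viability was read as ATP luminescence with CellTiter-Glo, normalised to DMSO-only (100%) and medium-only (0%) wells.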
On the technique in general: In ATP-based viability assays light output follows the ATP content of the culture.
As for `CC(C)OC(=O)CCCC=CC[C@@H]1[C@H](C=C[C@@H](O)COc2cccc(C(F)(F)F)c2)[C@H](O)C[C@@H]1O`, the Potency is 20.9 µM (active).

As to `N[C@H](CSC(c1ccccc1)(c1ccccc1)c1ccccc1)C(=O)O`, the Potency was 13.2 µM (active).

With `CC=CC(=O)N(CC)c1ccccc1C`, the Potency is 5.26 µM (active).

Take `CC1(C)CCC[C@@]2(C)[C@@H]1CC[C@@]1(C)OC(=O)C[C@H]21`: the viability (commonly a read-out of living cells in per cent, often relative to untreated cells) was 106%.

As for `CCc1ccc(C=C2SC(=S)NC2=O)cc1`, the “viability” value is 76.5%.

On to `C[C@]12CC[C@@H]3c4ccc(O)cc4CC[C@H]3[C@H]1C[C@@H](O)[C@H]2O`, for which the Potency was 9.35 µM (active).

As to `Cc1ccc(F)c(NC(=O)Nc2ccc(-c3cccc4[nH]nc(N)c34)cc2)c1`, the Potency is 26.4 µM (active).

Turning to `NC[C@@H]1O[C@@H](O[C@H]2[C@@H](O)[C@H](O[C@@H]3[C@@H](O)[C@@H](N)C[C@H](N)[C@H]3O[C@H]3O[C@H](CN)[C@@H](O)[C@@H](O)[C@H]3N)O[C@H]2CO)[C@H](N)[C@@H](O)[C@@H]1O`, the “viability” value was 93.4%.

With `CCOC(=O)O[C@]1(C(=O)OCCl)CC[C@@H]2[C@H]3CCC4=CC(=O)C=C[C@]4(C)[C@@H]3[C@@H](O)C[C@@]21C`, the Potency is 0.0372 µM (active).

Turning to `CCc1ccc(OCc2ccccc2C(=O)Nc2ccc3nc(C)cc(N)c3c2)cc1`, the Potency was 7.43 µM (active).

With `CC=CC[C@@H](C)C(=O)[C@H]1C(=O)N[C@@H](C(C)C)C(=O)N(C)CC(=O)N(C)[C@@H](CC(C)C)C(=O)N[C@@H](C(C)C)C(=O)N(C)[C@@H](CC(C)C)C(=O)N[C@@H](C)C(=O)N[C@H](C)C(=O)N(C)[C@@H](CC(C)C)C(=O)N(C)[C@@H](CC(C)C)C(=O)N(C)[C@@H](C(C)C)C(=O)N1C`, the Potency was 18.7 µM (active).

As to `CCCCCCCCCCCC1=C(O)C(=O)C=C(O)C1=O`, the Potency is 11.8 µM (active).

Turning to `O=C1c2c(O)cc(O)cc2O[C@H](c2cc(O)c(O)c(O)c2)[C@H]1O`, the Potency was 11.8 µM (active).

For `C[C@@H]1CCN(C(=O)CC#N)C[C@H]1N(C)c1ncnc2[nH]ccc12`, the “viability” value is 86%.

For `N[C@@]1(C(=O)O)CS(=O)(=O)[C@H]2[C@H](C(=O)O)[C@H]21`, the “viability” value is 85.2%.

`NC1CCC(Nc2nc(Nc3ccc(C(=O)N4CCCCC4)cc3)c3ncn(-c4cccc(F)c4)c3n2)CC1` (centres undefined): the “viability” value is 92.1%.

`CC[C@@]1(O)C[C@H](O[C@H]2C[C@H](N(C)C)[C@H](O[C@H]3C[C@H](O)[C@H](O[C@H]4CCC(=O)[C@H](C)O4)[C@H](C)O3)[C@H](C)O2)c2c(cc3c(c2O)C(=O)c2c(O)cccc2C3=O)[C@@H]1C(=O)OC`: the Potency was 1.05 µM (active).

Turning to `O=c1c(-c2ccc(O)cc2)coc2cc(O[C@@H]3O[C@H](CO)[C@H](O)[C@H](O)[C@H]3O)ccc12`, the Potency is 3.72 µM (active).

As for `Cc1[nH]c(C=C2C(=O)Nc3ccc(S(=O)(=O)Cc4c(Cl)cccc4Cl)cc32)c(C)c1C(=O)N1CCC[C@H]1CN1CCCC1`, the Potency is 23.5 µM (active).

As for `Cc1nnc(C(C)C)n1C1C[C@H]2CC[C@@H](C1)N2CC[C@H](NC(=O)C1CCC(F)(F)CC1)c1ccccc1` (some centres undefined), the “viability” value was 103%.

Turning to `CC1(C)S[C@H]2[C@H](NC(=O)[C@@H](N)c3ccc(O)cc3)C(=O)N2[C@@H]1C(=O)O`, the Potency is 20.9 µM (active).

In the case of `O=C(CCc1ccc(O)cc1)c1c(O)cc(O)cc1O[C@@H]1O[C@H](CO)[C@H](O)[C@H](O)[C@H]1O`, the “viability” value was 112%.

For `CO[C@H]1C=CC=C(C)C(=O)NC2=CC(=O)C(NCCN(C)C)=C(C[C@@H](C)C[C@H](OC)[C@@H](O)[C@@H](C)C=C(C)[C@@H]1OC(N)=O)C2=O`, the Potency was 0.0118 µM (active).

With `CCN(CC)CCOc1ccc(C(=C(Cl)c2ccccc2)c2ccccc2)cc1`, the “viability” value was 105%.
